Source: PubChem BioAssay (NCI)
The panel holds about 79,000 compounds, 15% with a hit somewhere; the sample as a whole holds those more often. Values without a mark were called inactive. Activity calls are given as the source filed them. No stated cut-off is given here; in the data, active means growth inhibition above about 70%; inactive means the rest.

Assay: NCI Yeast Anticancer Drug Screen. Data for the rad52 strain (AID 147);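 further: 0% = growth of vehicle-treated control cultures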
Details: S. cerevisiae rad52 mutant growth inhibition; at 1.2 µM; active compounds read high
How it was run: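 Compounds are applied to a genetically defined yeast strain lacking normal DNA damage repair, and inhibition of growth is expressed relative to cultures given vehicle only.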

SMILES | growth inhibition
OC(Cc1cccc2ccccc12)CN1CCC(c2ccccc2)CC1 (stereo unspecified) | 52%
C1=CCN([B-](c2ccccc2)[C+]2CCCCC2)C=C1 | -3%
O=[N+]([O-])c1cc[n+]([O-])c(Cl)c1 | 1%
CCCNC(=O)OCc1c(COC(=O)NCCC)c(-c2ccc(Cl)c(Cl)c2)n2c1CCC2 | -3%
CC1(C)CC(=O)C(C(=O)Nc2cccs2)=C(O)C1 | -8%
O=C(NO)c1coc2ccccc2c1=O | -1%
COc1ccc(C(C)c2cc3c(cc2OCC(C)=O)OCO3)cc1 (stereo unspecified) | -3%
CCS(=O)(=O)Nc1ccc(Nc2c3ccccc3nc3ccccc23)c(OC)c1 | 62%
O=S(=O)(c1ccccc1)N1CN2CN(C1)CN(S(=O)(=O)c1ccccc1)C2 | -10%
CC1=NN(C(=O)c2ccccc2O)C(=O)/C1=C/c1ccco1 | 1%
O=C1C=C(Br)C(=O)c2ccccc21 | 6%
C[N+](C)([O-])CCCNc1c2ccccc2nc2cccc([N+](=O)[O-])c12 | 54%
Cc1cccc2c(NCCCN(C)C)c3c([N+](=O)[O-])ccc(C)c3nc12 | 76% (active)
OC1(c2ccccc2)C2CC=CC2C1(c1ccccc1)c1ccccc1 (stereo unspecified) | 0%
C[n+]1c(-c2ccc(/C=N/NC(=O)c3ccc(C(=O)N/N=C/c4ccc(-c5cn6ccccc6[n+]5C)cc4)cc3)cc2)cn2ccccc21 | 5%
CCN(CC)CCC(=O)Nc1ccc2sc3ccccc3c(=O)c2n1 | 33%
